Laboratory results as given in publication PMC4336329 (PLoS ONE, 2015).
Out of some 310,000 compounds screened, about 2,200 (0.71%) showed an effect of 50% or more. Effects have a minus sign here. Many of the other results were omitted from the sample, so strong results are more common in it than they were.

Target: human ether-à-go-go-related gene (hERG) potassium channel (human, UniProt Q12809)
Test: primary screen, population patch clamp on CHO cells stably expressing hERG; higher = less effect of the substance

Sequence of human ether-à-go-go-related gene (hERG) potassium channel (Q12809 whole entry, looked up): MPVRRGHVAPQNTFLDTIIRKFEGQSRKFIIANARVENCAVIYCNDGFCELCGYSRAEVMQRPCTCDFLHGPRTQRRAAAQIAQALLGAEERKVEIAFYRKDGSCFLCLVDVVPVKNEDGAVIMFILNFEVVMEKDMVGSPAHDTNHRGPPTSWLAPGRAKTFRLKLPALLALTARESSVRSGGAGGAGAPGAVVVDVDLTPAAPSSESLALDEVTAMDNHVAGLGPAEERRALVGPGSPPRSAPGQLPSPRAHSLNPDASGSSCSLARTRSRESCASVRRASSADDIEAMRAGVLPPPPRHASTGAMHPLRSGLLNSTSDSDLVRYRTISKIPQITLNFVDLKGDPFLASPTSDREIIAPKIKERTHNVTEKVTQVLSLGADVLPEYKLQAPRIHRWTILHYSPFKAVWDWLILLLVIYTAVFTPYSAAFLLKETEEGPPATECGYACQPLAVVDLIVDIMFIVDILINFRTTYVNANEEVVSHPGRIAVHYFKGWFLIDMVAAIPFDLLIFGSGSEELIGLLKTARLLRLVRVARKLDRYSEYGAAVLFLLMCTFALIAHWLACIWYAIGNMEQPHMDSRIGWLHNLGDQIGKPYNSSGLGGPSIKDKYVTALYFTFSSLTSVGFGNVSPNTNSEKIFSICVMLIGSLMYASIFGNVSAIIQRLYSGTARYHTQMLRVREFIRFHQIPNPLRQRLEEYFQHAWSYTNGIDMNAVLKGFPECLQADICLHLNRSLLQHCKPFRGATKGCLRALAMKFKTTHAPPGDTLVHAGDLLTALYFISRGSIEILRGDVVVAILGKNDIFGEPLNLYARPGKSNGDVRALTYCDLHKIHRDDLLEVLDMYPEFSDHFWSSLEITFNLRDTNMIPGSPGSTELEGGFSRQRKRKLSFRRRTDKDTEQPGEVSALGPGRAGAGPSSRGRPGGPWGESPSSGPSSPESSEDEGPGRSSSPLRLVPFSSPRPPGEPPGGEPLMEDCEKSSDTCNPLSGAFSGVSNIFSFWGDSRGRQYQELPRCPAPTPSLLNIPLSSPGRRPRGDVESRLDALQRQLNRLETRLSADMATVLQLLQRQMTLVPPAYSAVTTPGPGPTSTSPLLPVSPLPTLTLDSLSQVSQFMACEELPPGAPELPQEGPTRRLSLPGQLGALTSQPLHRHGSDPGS

Row | SMILES | hERG current change (%, negative = inhibition) at 1uM [%]
1 | CCOC(=O)c1ccc(NC(=S)N(CCN2CCCCCC2)Cc2ccco2)cc1 | -87.2
2 | CCOC(=O)C1(Cc2cccc(OC)c2)CCN(Cc2cccn2-c2nccs2)CC1 | -77.7
3 | COc1ccccc1N1CCN(C(=O)CSc2nnc3c4ccccc4nc(Cc4ccccc4)n23)CC1 | -1.26
4 | COc1ccccc1Nc1nc(N)nc(CN2CC(C)CC(C)C2)n1 (stereo not shown) | -70.8
5 | Cc1cccn2c(=O)c3cc(C(=O)NC4CCCC4)c(=N)n(Cc4ccc(F)cc4)c3nc12 | -19.4
6 | COc1cn(-c2ccccc2)nc1C(=O)Nc1ccc(C)cc1Cl | 11.4
7 | O=C(CN1CCN(Cc2ccccc2)CC1)Nc1ccc(Br)cc1 | -48.3
8 | CCc1nc2ccc(C(=O)N3CCN(c4ccc([N+](=O)[O-])cc4)CC3)cc2nc1CC | -38.2
9 | C=CCn1c(C2CC2)n[nH]c1=S | 1.66
10 | CCN(CC)CCN(Cc1cc2cc(C)ccc2[nH]c1=O)C(=S)Nc1ccccc1 | -23.4
11 | Cc1cc(C)c[n+](CC(=O)c2ccc(C)c([N+](=O)[O-])c2)c1.[Br-] | 4.61
12 | Cc1cccc(C)c1OCC(O)CN.Cl.O (stereo not shown) | 10.5
13 | CCOc1ccc(OCC(=O)N2CCC3(CC2)CC(=O)c2ccccc2O3)cc1 | -56.8
14 | C=CCNC(=S)N1CCN(CCN=Cc2c(C)[nH]n(-c3ccc([N+](=O)[O-])cc3)c2=O)CC1 | -27.3
15 | COC(=O)c1ccc(CN2CCC(n3nccc3NC(=O)C3CCCC3)CC2)cc1 | -26.7
16 | COc1ccc(C(=O)N=C2SC3CS(=O)(=O)CC3N2Cc2ccc(OC)c(OC)c2)cc1 (stereo not shown) | 10.7
17 | O=C1C2CCCCN2C(=O)N1CCCCN1CCN(c2ccc([N+](=O)[O-])cc2)CC1 (stereo not shown) | -80.7
18 | Cc1ccc(S(=O)(=O)c2cc3c(=O)n4ccccc4nc3n(CCCN3CCOCC3)c2=N)cc1C | 2.37
19 | O=S(=O)(c1ccccc1)N1CCN(C2CCN(Cc3ccccc3)CC2)CC1 | -64.1
20 | COc1cc2ccccc2cc1C(=O)N1CC(C)CC(C)C1 (stereo not shown) | -3.89
21 | CN(C)c1cccc(C(=O)OC(C(=O)Nc2ccc(Cl)cc2C(F)(F)F)c2ccccc2)c1 (stereo not shown) | 0.322
22 | CCn1c(CCc2ccccc2)nnc1SCC(N)=O | 13.3

Row | SMILES | hERG current change (%, negative = inhibition) at 1uM [%]
23 | CCOC(=O)C1CCN(C(=O)C2CCN(c3nc4ccc(OC)cc4s3)CC2)CC1 | -53.4
24 | CCOC(=O)c1oc2ccccc2c1NC(=O)c1ccc(S(=O)(=O)N2CCCC2)cc1 | -6.45
25 | CC1(C(=O)NC(=S)N(Cc2ccccc2)c2ccccn2)CC1(Cl)Cl (stereo not shown) | 12.4
26 | O=[N+]([O-])c1ccc(N2CCCCC2)cn1 | 13.9
27 | COc1ccc(OCC(O)CNC(=O)/C=C/c2cccc([N+](=O)[O-])c2)cc1 (stereo not shown) | 14.8
28 | COc1ccc(OC)c(N/C(N)=N/c2nc(C)cc(C)n2)c1 | -26.5
29 | O=C1CC(NS(=O)(=O)c2cccnc2)CN1c1cccc(F)c1 (stereo not shown) | 10.3
30 | COc1ccc(N2CCN(C(=O)c3cc(=O)c4cc(Cl)ccc4o3)CC2)cc1 | -81.5
31 | O=C(N/C(=C/c1cccc([N+](=O)[O-])c1)C(=O)N1CCCC1)c1ccccc1 | -0.775
32 | Cc1ccc2nc3c(cc(C(=O)NC4CCS(=O)(=O)C4)n3Cc3ccccc3)c(=O)n2c1 (stereo not shown) | 21.4
33 | Cc1c(C(=O)Nc2ccc(S(=O)(=O)N(C)C3CCN(C)CC3)cc2)oc2ccccc12 | 3.99
34 | CCOc1cc(C2/C(=C(/O)c3ccc(OC(C)C)cc3)C(=O)C(=O)N2CCCOC)ccc1O (stereo not shown) | 21.3
35 | Cc1ccccc1OCC(O)CN1CCCCC1.Cl (stereo not shown) | 16.2
36 | C=CCOc1ccccc1CN1CCC(CO)(CCOc2ccccc2)CC1 | -61.4
37 | COc1ccccc1NC(=O)CN1CCN(CC(=O)Nc2ccc3c(c2)OCCO3)CC1 | -10.6
38 | COc1ccc2oc3cc(C)[n+]([O-])c(-c4ccc(Br)cc4)c3c2c1 | 4.46
39 | O=C(Nc1ccnn1C1CCN(Cc2ccccc2OC(F)F)CC1)c1cccnc1 | 2.05
40 | O=C(O)C(=O)O.OC(COC(c1ccc(F)cc1)c1ccc(F)cc1)CN1CCCC(C(F)(F)F)C1 (stereo not shown) | 14
41 | O=C(O)C1CCCN1C(=O)NC1CCCCC1 (stereo not shown) | 17.1
42 | COc1ccccc1C1CCN(Cc2ccc(C)cc2)CC1 | -61.2
43 | Oc1[nH]c2ccccc2c1N=Nc1nc2ccccc2s1 | -3.26
44 | Cc1nn(C)c(Cl)c1CN1CCC(CO)(CCOc2ccccc2)CC1 | -12.9

Row | SMILES | hERG current change (%, negative = inhibition) at 1uM [%]
45 | COC(=O)c1ccc(CN2CCC(n3nccc3NC(=O)C3CC3)CC2)cc1 | -6.68
46 | CCn1c(C)[n+](CCOCC[n+]2c(C)n(CC)c3cc(Cl)c(Cl)cc32)c2cc(Cl)c(Cl)cc21.[I-] | 8.45
47 | COc1cccc(COC(=O)C2CCN(S(=O)(=O)c3ccc(Cl)cc3)CC2)c1OC | 5.7
48 | O=S(=O)(c1ccc(Cl)cc1)N1CCC2(CC1)OCCO2 | 2.73
49 | Cc1nc(Nc2ccc3c(c2)OCCO3)c2c(C)c(C)sc2n1 | -8.61
50 | CCN(CC)CCN(C(=O)C1=COCCO1)c1nc2cc(C)cc(C)c2s1.Cl | -36.7
51 | Cc1cc(OCC(=O)N2CCC(C(=O)O)(c3ccccc3)CC2)c2c(C)c(C)c(=O)oc2c1 | 4.94
52 | COc1ccc(C(=O)NCCCSC)cc1OC1CCN(C(C)C)CC1 | 13.4
53 | CN(C)CCCNC1=CC(=O)CC(c2ccccc2)C1 (stereo not shown) | -1.56
54 | CN1CCN(C(=O)/C(=C/c2ccc(F)cc2)c2ccsc2)CC1.Cl | -52.8
55 | CC(C(=O)O)N1CCCCC1.Cl (stereo not shown) | -4.62
56 | COCCCNCCCCOc1ccc(Br)cc1C.O=C(O)C(=O)O | -24
57 | O=C(O)/C=C\C(=O)O.O=[N+]([O-])c1ccc2nc(N3CCNCC3)ccc2c1 | 1.34
58 | COc1cc(C(=O)NCCOc2ccccc2)cc(OC)c1OC | 16.3
59 | Cc1ccc2[nH]c3c(=O)n(CCCN4CCN(C)CC4)cnc3c2c1 | -12.6
60 | Cc1cccc(NC(=O)NC2CC3CCC(C2)N3Cc2ccco2)c1 (stereo not shown) | -8.04
61 | [O-]/C(=C(\C(=S)NCc1ccccc1)[n+]1ccccc1)c1ccc(Cl)s1 | 0.527
62 | CC(=O)c1c(N2CCN(c3ccc(F)cc3)CC2)nc(=S)n(-c2ccccc2)c1C | -69.3
63 | O=S(=O)(Nc1cc(Sc2cccc3cccnc23)c(O)c2ccccc12)c1ccc(F)cc1 | 13.4
64 | CC(C)CCN1C(Nc2ccccc2)=NC[C@@H]1Cc1ccccc1 | -15
65 | O=C(CSc1nnc(-c2ccco2)n1Cc1ccccc1)c1ccccc1 | 8.89
66 | Cc1nc(-c2cnn(-c3ccccc3)c2)c2cc(C)oc2n1 | 10.3

Row | SMILES | hERG current change (%, negative = inhibition) at 1uM [%]
67 | O=C(CN(C(=O)CCC(=O)Nc1nccs1)c1ccc2c(c1)OCO2)NCc1ccc(F)cc1 | 9.89
68 | CC(C)OCCCNC(=O)COc1ccc2oc3c(c2c1)CCCC3 | 11.1
69 | O=C(CN1CCN(C(=O)c2ccccc2)CC1)Nc1ncc(Br)cc1Br | -84.9
70 | COc1ccc(CCn2c(=N)c(C(=O)NCCN3CCOCC3)cc3c(=O)n4ccccc4nc32)cc1OC | 10.4
71 | COc1ccc(CCN(C)C2CCCN(S(=O)(=O)c3ccccc3F)C2)cc1OC (stereo not shown) | -45.9
72 | O=C(CN1CCN(C/C=C/c2ccccc2)CC1)NCc1ccc(Cl)cc1 | -72.5
73 | COc1ccccc1CCc1nnc(CCC(=O)N(C)Cc2ccncc2C)o1 | 16.2
74 | CCOc1ccc(S(=O)(=O)N(CC(=O)NCc2ccncc2)c2ccc(C)cc2)cc1 | -14.6
75 | CCC(CCC(=O)Nc1ccn(-c2ccccc2)n1)C(=O)O (stereo not shown) | 7.09
76 | Cc1cc(C)nc(SCc2ccc(C(=O)N/N=C/c3cccc(O)c3O)cc2)n1 | 10.8
77 | O=C1C2CCCN2C(=O)N1CCN1CCN(c2ccccc2)CC1 (stereo not shown) | -10.6
78 | COc1ccc(C(=O)NC2CC2)cc1OC1CCN(Cc2ccccc2)CC1 | -82.9
79 | CC(=O)N1CCN(CCN=CC2=C(O)CC(c3cccs3)CC2=O)CC1 (stereo not shown) | 10.4
80 | Cc1cccn2c(=O)c3cc(C(=O)NCCN4CCOCC4)n(C)c3nc12 | 9.82
81 | COc1ccc(-c2cc(-c3cccs3)c(C#N)c(SCC(=O)NCc3ccccc3OC)n2)cc1 | -3.19
82 | O=C(Cc1ccc(NS(=O)(=O)c2cccc(C(F)(F)F)c2)cc1)NCCN1CCOCC1 | 5.88
83 | CCCCC(C(=O)O)C(C)CC(=O)Nc1cccc(C(=O)O)c1 (stereo not shown) | 3.02
84 | Cc1cccc(NC(=O)NC2(C(=O)NCc3ccco3)CCCCC2)c1 | 2.75
85 | Cc1cc(=O)n2nc(N3CCC(C(=O)NCc4cccnc4)CC3)sc2n1 | 6.87
86 | N#Cc1ccc(OCc2cccc(S(=O)(=O)N3CCOCC3)c2)cc1 | -57.3
87 | C=CCON/C(CCC)=C1\C(=O)CC(C)(C)CC1=NC | 18.6
88 | O=c1oc(-c2ccco2)nc2sc3c(c12)CCCC3 | 11.5
